Assay outcomes as filed in PubChem BioAssay.
NPC1 prom act: NPC1 promoter activation; actives 2.4% (n = 320,000); Potency, µM (series often up to 9.22 µM), without a hit: at the highest dose activation, hits mostly activators; AID 485313; Huh7 NPC1 promoter luciferase reporter, 24 h; also: % of control where 0% means no effect; nearly all actives have a fitted effect of over 60% in size
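Luminescence from an NPC1 promoter-driven luciferase reporter in stably transfected Huh7 cells was measured after 24 h compound treatment at 37 °C, followed by 10 min ambient incubation with luciferase detection reagent.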
FLuc modulator: firefly luciferase modulation, counter-screen for miR-21 project; purified FLuc, Km substrates, luminescence inhibition; P08659; Potency, µM (highest dose often 57.5 µM), for inactives: top-dose activity change, negative = inhibition, hits mostly inhibitors; actives 6.9% (n = 360,000);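 also: plate controls were vehicle for no effect and reference inhibitor for full effect; nearly all actives have a fitted effect of over 55% in size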
Target sequence (P08659 whole entry, looked up): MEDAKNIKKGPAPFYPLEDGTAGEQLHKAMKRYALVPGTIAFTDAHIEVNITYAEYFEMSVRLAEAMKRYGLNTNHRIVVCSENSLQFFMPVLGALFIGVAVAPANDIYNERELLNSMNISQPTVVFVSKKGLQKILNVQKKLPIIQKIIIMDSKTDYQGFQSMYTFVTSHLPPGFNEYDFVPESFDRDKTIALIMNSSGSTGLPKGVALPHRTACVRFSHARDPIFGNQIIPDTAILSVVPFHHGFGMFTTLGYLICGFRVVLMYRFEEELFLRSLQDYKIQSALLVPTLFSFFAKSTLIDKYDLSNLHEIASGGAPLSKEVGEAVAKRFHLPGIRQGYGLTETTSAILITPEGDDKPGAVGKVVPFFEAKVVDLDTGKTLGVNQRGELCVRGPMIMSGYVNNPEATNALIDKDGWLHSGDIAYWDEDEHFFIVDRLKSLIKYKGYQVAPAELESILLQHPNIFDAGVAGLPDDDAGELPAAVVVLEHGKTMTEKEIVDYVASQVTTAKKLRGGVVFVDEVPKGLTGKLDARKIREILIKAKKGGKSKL
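Purified P. pyralis luciferase (10nM final) with 10uM D-luciferin and 10uM ATP (Km levels) in 50mM Tris acetate pH 7.5, 10mM Mg acetate, 0.01% Tween-20, 0.05% BSA; qHTS 6-point titration, ~60 µM downward; luminescence read.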
ELG1 DNA repair: blocks ELG1-dependent DNA repair in HEK293T cells. HEK293T ELG1-luciferase reporter, luminescence, 16 h; DNA damage induced by 5-fluorouridine. Potency, µM (doses to about 46.1 µM), inactives show top-dose activity change, negative = inhibition, usual class: inhibitors. actives 2.3% (n = 330,000). AID 504467; also: % is scaled to controls: 0 for no effect and ±100 for the full control effect; nearly all actives have a fitted effect of over 55% in size
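Step one: seed 2,000 cells per well. Step two: pin-transfer compound or DMSO alongside 5-fluorouridine. Step three: incubate 16 hr, 37 °C, 5% CO2. Step four: add ONE-Glo, wait 30 min, read luminescence.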
Rab9 promoter act: activators of Rab9 promoter | actives 2.8% (n = 320,000) | AID 485297 | Potency, µM (titrated, usually from 9.22 µM), for the others: at the highest dose activation, negative = inhibition, usual class: activators | Huh7 Rab9 promoter-luciferase reporter, luminescence, 24 h; also: % of control where 0% means no effect; nearly all actives have a fitted effect of over 60% in size
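Cells were plated at 1500 per well in reduced-serum medium with 10% FBS and left 2 h. Compound in DMSO was then added for 24 h at 37 °C. Reporter signal was read by luminescence after 10 min with luciferase detection reagent.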
SMN2 splice enh: enhancers of SMN2 splice variant expression; actives 2.8% (n = 210,000); HEK293 SMN2-luciferase splicing reporter, luminescence, 30-36 h; Potency, µM (doses to about 46.1 µM), for the others: top-dose activity change, positive = activation, usual class: activators; AID 1458; also: % of control where 0% means no effect; nearly all actives have a fitted effect of over 55% in size
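qHTS luciferase splicing reporter: luminescence rises when SMN2 exon 7 is included in transfected HEK293 cells. Compound exposure lasted 30-36 h at 37C, with 4.5 mM final sodium butyrate as control, followed by a ONE-Glo read.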
ELG1 genotoxic: induces genotoxicity in HEK293T cells with luciferase-tagged ELG1; HEK293T ELG1-luciferase reporter, luminescence, 16 h; AID 504466; actives 1.3% (n = 330,000); Potency, µM (top dose mostly 46 µM), for the others: at the highest dose activity change, positive = activation, most hits filed as activators; also: % of control where 0% means no effect; nearly all actives have a fitted effect of over 60% in size
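DMSO vehicle served as control against compound-treated ELG1-luciferase HEK293T cells; exposure lasted 16 hr at 37 °C and 5% CO2, followed by ONE-Glo luminescence detection after 30 min.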
Numbers without * were called inactive; ? = inconclusive; nt = no result shown; ! = not confirmed by another sample; [ ] = another dose, or the depositor's remark. Only some compounds are listed: those with a hit (about 9.2% of all), similar ones and a draw of the others. Calls follow the shape of the dose curve; as a rule, active = well fitted curve in the direction sought with a large enough effect; inconclusive = small, poorly fitted or top-dose-only effect, or another doubt; inactive = no such curve, though single readings can be large; an effect the other way counts as inactive or inconclusive. Potency is read from the fitted curve at half-maximal effect.

SMILES | NPC1 prom act | FLuc modulator | ELG1 DNA repair | Rab9 promoter act | SMN2 splice enh | ELG1 genotoxic
S=C(Nc1ccccc1)c1ccccn1 | 3.5µM* | 8.5µM* | ? | 2.8µM* | ? | ?
CC1CCN(C(=O)Cn2c(SCC(=O)Nc3ccc(F)cc3)nc3ccccc32)CC1 | nt | -2% | nt | nt | nt | nt
COc1cc2c(cc1OC)/C(=C/c1ccc(Cl)cc1)C(=O)OC2 | -5% | 4% | -12% | -5% | -17% | 3%
COc1ccc(CNC(=O)c2cc(-c3ccncc3)nc3c(C)cc(C)cc23)cc1OC | -2% | ? | 23µM* | -1% | -3% | -11%
COc1cc(NC(=O)CN2CCN(Cc3ccc4c(c3)OCO4)CC2)cc(OC)c1 | -2% | -1% | 23µM* | 1% | -46% | -2%
O=C1CC(/C=C/c2ccccc2)=Nc2ccccc2N1 | 2µM* | 2.7µM* | ? | 0.89µM* | -5% | ?
COc1ccc(Nc2cc(C(=O)N3CCc4ccccc4C3)c3ccccc3n2)c(OC)c1 | -1% | 15µM* | 21µM* | -1% | -9% | -19%
C=CCOc1cccc(/C=C/c2nc3ccccc3c(=O)[nH]2)c1 | ? | 1.5µM* | ? | 3.5µM* | nt | 9.2µM*
Cc1c(Cl)cccc1NC(=O)CSc1nnc(C)n1-c1ccccc1 | 0% | -1% | ? | 7% | -1% | -49%
Cc1ccc(NC(=O)C(=O)NCC(c2ccc3c(c2)OCO3)N2CCN(C)CC2)c(C)c1 (stereo not given) | nt | -1% | nt | nt | nt | nt
Cc1ccc(-n2nc3c(=O)n(CC(=O)NC(C)CCc4ccccc4)nc(C)c3c2C)cc1 (stereo not given) | -32% | 4% | 0.65µM* | -34% | nt | 13%
Cc1ccc2nc(SCC(=O)Nc3ccc(C(N)=O)cc3)[nH]c2c1 | -1% | -6% | 16% | -17% | nt | 7%
CCCc1ccc(C(=O)NNc2cccc(C)c2)cc1 | 29% | 21µM* | ? | 20% | nt | ?
COc1cc(C2C(=O)c3ccccc3C2=O)ccc1O | 0% | 24µM* | ? | 0% | nt | 8%
CC1=NNC(=O)/C1=C\c1cn(-c2ccccc2)nc1-c1ccc(Cl)cc1 | -48% | 0% | 9.2µM* | -51% | -90% | -20%
CCc1ccc2nc(/N=C(\N)NC(=O)c3ccccc3)nc(C)c2c1 | 23% | 6µM* | -3% | ? | nt | 4%
COc1ccc(C=C2c3ccccc3C(=O)c3ccccc32)c(OC)c1 | -6% | -4% | 23µM* | -24% | nt | ?
COc1ccc(C2CC(=O)c3ccccc3O2)cc1 (stereo not given) | ? | 15µM* | ? | ? | -5% | ?
COc1ccc(OC)c(NC(=O)CCc2c(C)nc3c(c(C)nn3C(C)(C)C)c2C)c1 | nt | -3% | nt | nt | 4% | nt
CCc1ccc(C(=O)c2cn(CC(=O)Nc3ccc(OC)c(Cl)c3)c3nc(C)ccc3c2=O)cc1 | nt | -5% | nt | nt | nt | nt
Cc1nc(-c2ccccc2)sc1C(=O)CSc1ccc(Cl)cc1 | 1% | -12% | 7% | 4% | 3% | 1%
Oc1ccc(N=Nc2n[nH]c(-c3ccc(Br)cc3)n2)cc1 | 12% | 7.6µM* | ? | -9% | 16µM* | 6%
Cc1sc(NC(=O)c2ccc(=O)n(C)n2)nc1-c1ccccc1 | 1% | 13µM* | -15% | 12% | 11% | 0%
CN(CC(=O)Nc1ccc(Cl)cc1F)S(=O)(=O)c1ccc2c(c1)n(C)c(=O)c(=O)n2C | nt | -3% | nt | nt | 4% | nt
COc1ccc(NC(C)=O)cc1NC(=O)C1CCN(C(=O)Nc2ccccc2)CC1 | -3% | -1% | 14% | 2% | nt | 11%
SMILES | NPC1 prom act | FLuc modulator | ELG1 DNA repair | Rab9 promoter act | SMN2 splice enh | ELG1 genotoxic
CC(C)c1ccc(N=C2N=C(N)c3ccccc32)cc1 | -3% | 0.48µM* | ? | ? | nt | ?
Cc1ccc(NC(=S)c2ccc3ccccc3n2)c(C)c1 | 1.1µM* | 11µM* | ? | 1.6µM* | nt | ?
O=[N+]([O-])c1cc(/C=N/Nc2nc(N3CCCCC3)nc(N3CCCCC3)n2)ccc1O | -2% | 15µM* | 11% | 1% | ? | 2%
CC(C)C(=O)OC/C(O)=C(\C#N)c1nc2ccccc2[nH]1 | -4% | -7% | -9% | -6% | 11% | -1%
COc1ccc(C(=O)Nc2cccc(C(=O)N3CCN(C)CC3)c2)cc1 | ? | -10%[2.3 µM] | 25% | ? | ? | 7%
O=C(NC(=S)Nc1cccnc1Cl)c1ccc(Cl)cc1 | ? | 17µM* | ? | ? | nt | ?
CN(C)CCNC(=O)c1cc2c(s1)-c1ccccc1OC2 | 17% | 19µM* | ? | 18% | -11% | 23µM*
Cc1nn(C(C)(C)C)c(OC(=O)C(C)(C)C)c1Sc1ccccc1 | nt | -11% | nt | nt | 1% | nt
COc1ccccc1C(=O)Nc1ccncc1 | -1% | 6% | -1% | -4% | nt | 0%
O=C(Nc1ccc(N2CCN(C(=O)c3cccs3)CC2)cc1)c1ccccc1F | -20% | -4% | ? | -6% | nt | -9%
CN(C)c1ccc(-c2noc(C3CCN(S(=O)(=O)c4cccc(Cl)c4)CC3)n2)cc1 | -1% | 13% | ? | -2% | nt | -1%
Cc1cc(N/N=C/c2ccc(O)cc2O)c2ccccc2n1 | 9% | 1% | 27% | 0% | nt | 5%
O=C(CCSc1nnc(-c2ccccc2)o1)N1CCOCC1 | 10% | ? | ? | 3% | ? | 3%
CCOc1ccc(N(CC(=O)NCc2ccc(C)cc2)S(=O)(=O)c2c(C)noc2C)cc1 | nt | 3% | nt | nt | -2% | nt
COc1ccc(NC(=O)c2cc3ccc(O)cc3o/c2=N\O)cc1 | ? | 0.27µM* | ? | 28% | nt | ?
O=C(O)c1cc(-c2ccc(C(F)(F)F)cc2)nc2n[nH]c(-c3ccccc3)c12 | nt | 3µM* | nt | nt | nt | nt
Oc1cc(-c2ccncc2)cc2cccnc12 | -35% | ? | 16µM* | -35% | nt | -8%
C/C(=N\Nc1nncc2ccccc12)c1ccc(OCC(=O)N(C)C)cc1 | 27% | 12µM* | ? | ? | nt | 15%
CCOC1=C/C(=C/c2c(N)n3nc(-c4ccccc4)sc3nc2=O)C=CC1=O | -4% | ? | -8% | -3% | 0% | -1%
CCOC(=O)c1sc(NC(=S)NC(=O)c2ccccc2)nc1C | -4% | ? | ? | -1% | ? | ?
Cc1cccc(/C(N)=N/OC(=O)c2ccncc2)c1 | 1.1µM* | 8.5µM* | ? | 4µM* | nt | ?
